In PubChem BioAssay (NCATS):
Records with an inconclusive call do not appear. Where a call stands in place of a potency, no number is given. Activity calls are given as the source filed them. Calls follow the shape of the dose curve; as a rule, active = well fitted curve in the direction sought with a large enough effect; inconclusive = small, poorly fitted or top-dose-only effect, or another doubt; inactive = no such curve, though single readings can be large; an effect the other way counts as inactive or inconclusive.

Columns and labels:
[1] = biological target: Glutathione peroxidase 1 (Homo sapiens) (UniProt P07203); test: Primary qHTS Assay for Inhibitors of Recombinant Selenoprotein Glutathione Peroxidase 1 (GPX1) (AID 1845191); also: nearly all actives have a fitted effect of over 65% in size
Method in brief: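 GR-coupled assay: compounds preincubated 30 min at room temperature with GPX1, then reaction started with CHP; final 10 nM GPX1, 1 mM GSH, 0.5 mM CHP, 0.5 mM NADPH, 100 nM GR, 0.01% BSA, pH 7.5 Tris buffer. NADPH fluorescence (340/450 nm) read at 0 and 15 min.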

[2] = biological target: Phospholipid hydroperoxide glutathione peroxidase GPX4 (Homo sapiens) (UniProt P36969); test: Primary qHTS Assay for Inhibitors of Recombinant Selenoprotein Glutathione Peroxidase 4 (GPX4) (AID 1845192); also: nearly all actives have a fitted effect of over 65% in size
Method in brief: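 GR-coupled assay: recombinant GPX4 preincubated 30 min with compound at room temperature; final 200 nM GPX4, 1 mM GSH, 0.5 mM cumene hydroperoxide, 0.5 mM NADPH, 100 nM GR, 0.01% BSA, pH 7.5 Tris. NADPH fluorescence (340/450 nm) read at 0 and 15 min.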

[3] = Quantitative High-Throughput drug screen in 47 multiple myeloma cell lines against the NCATS MIPE library collection: FR4_PLB cell viability assay (AID 1918924; also: nearly all actives have a fitted effect of over 35% in size; also: potency is read from the fitted curve at half-maximal effect)
Method in brief: (§1)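 Myeloma cell lines, 500 cells per well, exposed to MIPE 4.0 library compounds for 48 h at 37C, 5% CO2. Viability from ATP by CellTiter-Glo luminescence; normalised to DMSO (100%) and media-only (0%) wells.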

[4] = Quantitative High-Throughput drug screen in 47 multiple myeloma cell lines against the NCATS MIPE library collection: Delta47_JCRB cell viability assay (AID 1918925; also: nearly all actives have a fitted effect of over 45% in size; also: potency is read from the fitted curve at half-maximal effect)
Method in brief: as §1

[5] = Quantitative High-Throughput drug screen in 47 multiple myeloma cell lines against the NCATS MIPE library collection: EJM_DSMZ cell viability assay (AID 1918926; also: nearly all actives have a fitted effect of over 30% in size; also: potency is read from the fitted curve at half-maximal effect)
Method in brief: as §1

[6] = biological target: Luciferin 4-monooxygenase (Photinus pyralis) (UniProt P08659); test: Primary firefly luciferase (FLuc) qHTS assay for identification of artifact compounds. (AID 1845220); settings: outcome: dose series up to 54.1 µM unless noted; also: nearly all actives have a fitted effect of over 60% in size
Method in brief: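 Titrated compounds were incubated 15 min at RT, protected from light, with luciferin and ATP at 10 uM; reaction started with 10 nM FLuc, luminescence imaged at 5 min, and concentration-response fitted by Hill equation.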

[7] = Primary fluorescence-based thiol-reactive (MSTI) qHTS assay for identification of artifact compounds. (AID 1845221);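 also: series mostly up to about 54 µM; thiol-reactive compounds lower the probe fluorescence signal; nearly all actives have a fitted effect of over 65% in size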
Method in brief: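 qHTS titration of compound; 4 uM MSTI, PBS pH 7.4, 2% DMSO; 1 h RT, dark; fluorescence 525/598 nm; normalized to Acetyl-MSTI and MSTI; 4-parameter Hill fit.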

[8] = test system: Nanoluciferase (engineered Oplophorus gracilirostris luciferase); test: Primary Nanoluciferase (NLuc) qHTS assay for identification of artifact compounds. (AID 1845222);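 also: NLuc secreted into diluted conditioned medium of S16 cells; series mostly up to about 54 µM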
Method in brief: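 qHTS format, against NLuc in S16 cell-conditioned medium. Nano-Glo substrate 1:100 was added after 15 min at room temperature. Luminescence was taken after a further 5 min.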

[9] = Primary redox qHTS assay for identification of artifact compounds. (AID 1845223)
Method in brief: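 Amplex Red (25 uM) and HRP (250 mU/mL) in HBSS, with compounds for 15 min, then 250 uM DTT for 30 min, room temperature, dark. Fluorescence 525/598 nm read; normalized to DMSO and 10 uM DA3003; Hill fit.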

Sequence of Glutathione peroxidase 1 (Homo sapiens) (P07203 whole entry, looked up): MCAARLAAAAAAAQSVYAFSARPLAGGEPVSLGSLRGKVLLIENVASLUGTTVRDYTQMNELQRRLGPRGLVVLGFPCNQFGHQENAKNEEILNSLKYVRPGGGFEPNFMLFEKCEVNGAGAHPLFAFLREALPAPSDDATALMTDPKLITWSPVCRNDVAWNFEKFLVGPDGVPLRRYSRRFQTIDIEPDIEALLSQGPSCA
Sequence of Phospholipid hydroperoxide glutathione peroxidase GPX4 (Homo sapiens) (P36969 whole entry, looked up): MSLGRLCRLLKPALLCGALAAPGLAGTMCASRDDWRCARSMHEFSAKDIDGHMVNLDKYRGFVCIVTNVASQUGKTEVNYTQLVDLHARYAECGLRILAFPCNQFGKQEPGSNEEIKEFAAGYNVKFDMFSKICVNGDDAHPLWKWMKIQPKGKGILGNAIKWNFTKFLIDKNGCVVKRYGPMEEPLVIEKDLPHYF

CCN1C[C@]2(OC(=O)c3ccccc3NC(C)=O)CC[C@H](OC)[C@@]34[C@H]5CC6[C@@H](OC)C[C@](O)(C(C[C@@H]23)[C@@H]14)[C@@]5(O)[C@@H]6OC
Potency [1]: inactive
Potency [2]: inactive
Potency [3]: inactive
Potency [4]: inactive
Potency [5]: inactive

C[C@@H]1[C@H](O)[C@@H](C)C=CC=CCCC=CC=CC=CC=C[C@H](O[C@H]2O[C@@H](C)[C@H](O)[C@@H](N)[C@@H]2O)CC2O[C@](O)(C[C@@H](O)[C@H](O)CC[C@@H](O)C[C@@H](O)C[C@@H](O)CC(=O)O[C@H]1C)C[C@H](O)[C@H]2C(=O)O
Potency [3]: inactive

CN[C@@H]1Cc2cccc3[nH]c(=O)n(c23)C1
Potency [1]: inactive
Potency [2]: inactive
Potency [3]: 11.8 µM (active)
Potency [4]: inactive
Potency [5]: inactive

CC(=Cc1csc(C)n1)[C@@H]1C[C@H]2O[C@]2(C)CCC[C@H](C)[C@@H](O)[C@@H](C)C(=O)C(C)(C)[C@@H](O)CC(=O)O1
Potency [3]: inactive
Potency [4]: inactive

C#CC1(O)CCC2C3CCC4=CC(=O)CCC4(C)C3CCC21C (configuration not stated)
Potency [1]: inactive
Potency [2]: inactive
Potency [4]: inactive
Potency [5]: inactive

COc1cc([C@@H]2c3cc4c(cc3[C@@H](O)C3COC(=O)C32)OCO4)cc(OC)c1O (some centres not stated)
Potency [1]: inactive
Potency [2]: inactive
Potency [3]: 0.0066 µM (active)
Potency [4]: 0.0264 µM (active)
Potency [5]: 0.0469 µM (active)

Cc1c(C(=O)c2cccc3ccccc23)c2cccc3c2n1[C@H](CN1CCOCC1)CO3
Potency [3]: 23.5 µM (active)
Potency [4]: 14.8 µM (active)

O=c1[nH]c2ccccc2n1C1CCN(Cc2ccc(-c3[nH]c4cc5ncnc5cc4nc3-c3ccccc3)cc2)CC1
Potency [1]: inactive
Potency [3]: 23.5 µM (active)
Potency [4]: 1.87 µM (active)

O=C(N[C@@H](COc1ccc2[nH]c(=O)[nH]c2c1)c1ccccc1)c1cccn(Cc2ccc(F)c(F)c2)c1=O
Potency [1]: inactive
outcome [6]: inactive
Potency [7]: inactive
outcome [8]: inactive
outcome [9]: inactive
Potency [4]: 20.9 µM (active)

N=c1c2c(-c3ccccc3)c(-c3ccccc3)n(Cc3ccccc3)c2ncn1C1CCC(O)CC1 (configuration not stated)
Potency [1]: inactive
Potency [2]: inactive
Potency [4]: 0.166 µM (active)

COC[C@H]1OC(=O)c2coc3c2[C@@]1(C)C1=C(C3=O)[C@@H]2CC[C@H](O)[C@@]2(C)C[C@@H]1OC(C)=O
Potency [3]: 3.72 µM (active)
Potency [4]: 0.0066 µM (active)

CSCC[C@@H](NC(=O)[C@@H](Cc1ccccc1)NC(=O)CNC(=O)CNC(=O)[C@@H](N)Cc1ccc(O)cc1)C(=O)O
Potency [1]: inactive
Potency [2]: inactive
Potency [3]: inactive
Potency [4]: inactive
Potency [5]: inactive

CC(C)(C)c1cc(C=C(C#N)C#N)cc(Br)c1O
Potency [1]: inactive
Potency [3]: 26.4 µM (active)
Potency [4]: 16.6 µM (active)

COc1cccc2c1[C@]13CCN(CC4CC4)[C@H](C2)[C@]1(OC)CCC(=O)C3
Potency [3]: inactive
Potency [4]: inactive

COc1ccc(CC2NCCc3cc(OC)c(OC)cc32)cc1OC (configuration not stated)
Potency [3]: inactive
Potency [4]: inactive

CC1=C(O)C(=O)C=C2C1=CC=C1[C@@]2(C)CC[C@@]2(C)[C@@H]3C[C@](C)(C(=O)O)CC[C@]3(C)CC[C@]12C
Potency [1]: inactive
Potency [3]: 0.743 µM (active)
Potency [4]: 0.833 µM (active)
Potency [5]: 0.743 µM (active)

CN1[C@H]2CC(O)C[C@H]1[C@H]1O[C@H]12 (some centres not stated)
Potency [3]: 26.4 µM (active)
Potency [4]: 9.35 µM (active)
Potency [5]: 20.9 µM (active)

C[C@@H]1O[C@@H](O[C@@H]2C=C3CC[C@@H]4[C@@H](CC[C@]5(C)[C@H](c6ccc(=O)oc6)CC[C@@]45O)[C@@]3(C)CC2)[C@H](O)[C@H](O)[C@H]1O
Potency [3]: 0.0083 µM (active)
Potency [4]: 0.0264 µM (active)
Potency [5]: 0.0209 µM (active)

CC(C)N[C@@H]1CCn2c(=O)[nH]c3cccc(c32)[C@@H]1O
Potency [4]: 14.8 µM (active)
Potency [5]: 14.8 µM (active)
